697 NFkB inh: inhibitors of PMA/ionomycin-induced NF-kB reporter, 697 cells, primary screen, B-cell NF-kB inhibitor project, cell-based, luminescence, uHTS; AID 435022, 2010; actives 0.33% (n = 330,000); 697 B-cell NF-kB luciferase reporter, 16 h; inhibition, % at 4 µM; in the data active = inhibition above about 35%
aSyn UTR inh: MLPCN primary screen, SNCA 5' untranslated region; alpha-synuclein 5'UTR reporter, inhibitor activity; inhibition, % (tested at 7.5 µM); actives 0.82% (n = 300,000); in the data active = inhibition above about 60%;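 also: H4 neuroglioblastoma cells stably carrying SNCA 5'UTR luciferase fusion; 0% = DMSO wells and 100% = positive control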
ANO1 block: TMEM16A chloride channel inhibitors, primary screen, cell-based, HTS. Anoctamin-1 (Mus musculus), Q8BHY3. normalized B-score (activity score, 25-100; higher = stronger inhibition) at 10 µM. AID 588511, 2011. HEK293 TMEM16A/YFP iodide influx fluorescence, ionomycin. actives 1.2% (n = 310,000);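 active = ratio plate-corrected score three or more library SD toward inhibition, starting fluorescence score within five deviations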;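 also: score derived from kinetic fluorescence span divided by baseline fluorescence per well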
Target sequence (Q8BHY3 whole entry, looked up): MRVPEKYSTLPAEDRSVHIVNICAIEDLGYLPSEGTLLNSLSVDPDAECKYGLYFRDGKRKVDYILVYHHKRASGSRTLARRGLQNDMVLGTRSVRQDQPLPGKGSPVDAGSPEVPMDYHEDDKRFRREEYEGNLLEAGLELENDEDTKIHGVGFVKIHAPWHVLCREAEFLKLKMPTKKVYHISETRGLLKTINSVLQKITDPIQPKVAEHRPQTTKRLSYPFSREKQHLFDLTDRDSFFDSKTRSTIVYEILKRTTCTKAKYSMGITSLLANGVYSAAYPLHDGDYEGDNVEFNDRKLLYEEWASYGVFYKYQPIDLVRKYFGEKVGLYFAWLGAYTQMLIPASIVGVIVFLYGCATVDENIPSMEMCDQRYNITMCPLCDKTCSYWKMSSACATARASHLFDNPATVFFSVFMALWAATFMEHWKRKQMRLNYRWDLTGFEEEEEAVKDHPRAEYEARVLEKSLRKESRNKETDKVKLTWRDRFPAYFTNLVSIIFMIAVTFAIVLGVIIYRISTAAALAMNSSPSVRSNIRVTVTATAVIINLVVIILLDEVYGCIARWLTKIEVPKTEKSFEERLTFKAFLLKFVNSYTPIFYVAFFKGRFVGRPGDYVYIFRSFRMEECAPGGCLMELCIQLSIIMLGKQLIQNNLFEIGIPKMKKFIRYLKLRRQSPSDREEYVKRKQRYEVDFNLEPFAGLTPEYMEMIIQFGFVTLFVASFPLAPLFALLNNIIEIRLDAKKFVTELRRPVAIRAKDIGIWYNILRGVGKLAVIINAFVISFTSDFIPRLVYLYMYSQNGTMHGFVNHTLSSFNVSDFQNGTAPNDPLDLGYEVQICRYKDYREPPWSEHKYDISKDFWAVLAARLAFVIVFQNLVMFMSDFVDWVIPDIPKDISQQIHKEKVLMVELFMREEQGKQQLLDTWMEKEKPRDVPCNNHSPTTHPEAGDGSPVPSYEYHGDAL
KLF5 inhibitor: KLF5 expression inhibitors, primary screen, DLD-1 cells, luminescence. DLD-1 KLF5 promoter-luciferase reporter. inhibition, % at 5 µM. AID 1700, 2009. actives 0.23% (n = 290,000);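 active = inhibition above a per-plate limit of that plate's mean compound inhibition plus 3 SD, cut at about 60% in these data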;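 also: 0% = DMSO wells and 100% = LY294002 at 200 µM; higher means less KLF5 promoter-driven luciferase light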
Jurkat NFkB inh: inhibitors of induced NF-kB luciferase reporter, primary screen, TCR NF-kB activation inhibitor project, cell-based, luminescence, uHTS; AID 435003, 2010; actives 0.53% (n = 330,000); Jurkat, PMA/ionomycin-induced NF-kB luciferase reporter; inhibition, % at 4 µM; in the data active = inhibition above about 50%
ANO1 activ: TMEM16A chloride channel activators or potentiators, primary screen, cell-based, HTS. AID 623877, 2012. HEK293 TMEM16A/YFP-H148Q/I152L, iodide quench fluorescence; hits give low values. B-score at 10 µM. actives 0.3% (n = 340,000). Anoctamin-1 (Mus musculus), Q8BHY3;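 active = fluorescence-ratio B-score plate-corrected deviation score at least 3 library SD below zero, with starting fluorescence score within 5 deviations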;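 also: channel opened by trigger with iodide after compound preincubation; score built on the fluorescence ratio of max minus min over baseline; more negative score means more quench and so TMEM16A activation or potentiation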
* hit, by the source's call; i = inactive; nt = no result shown. Hits are enriched below; roughly 2.5% of the tested compounds scored in any of these assays.

SMILES | 697 NFkB inh | aSyn UTR inh | ANO1 block | KLF5 inhibitor | Jurkat NFkB inh | ANO1 activ
Cc1ccc(/C=C2\CCC3=C2OC(N)=C(C#N)C3c2ccc(C)cc2)cc1 (stereo unspecified) | -8.8 | -11.6 | i | -29.5 | -16.9 | i
Cc1ccc(S(=O)(=O)/N=C2\C=C(Nc3cccc(C(=O)O)c3)C(=O)c3ccccc32)cc1 | -61.3 | 23.5 | 25* | -54.2 | -4.8 | i
Cc1nc2ccccc2n1CC(O)COc1ccc(Br)cc1 (stereo unspecified) | -24.8 | -1.0 | 25* | -24.4 | 20.8 | i
COc1ccc(CCN(C(=O)C(F)(F)F)C(C(=O)NC2CCCC2)c2cccs2)cc1OC (stereo unspecified) | 3.0 | 16.7 | i | -32.0 | -4.1 | i
COc1ccccc1NS(=O)(=O)c1ccc2c(c1)CCN2C(=O)CCC(=O)O | 0.4 | -5.7 | i | 1.7 | -5.4 | i
Cc1cc(=O)[nH]c(N=N/C(=N/Nc2ccccc2C)c2ccccc2)n1 | -33.0 | 81.6* | i | -27.7 | 23.2 | i
COc1ccc(N(Cc2ccccc2)C(=O)OC(C)(C)C)c(C(=O)N(C)OC)c1 | -2.7 | nt | nt | nt | 4.6 | nt
COc1ccc(C(=O)N(Cc2ccccc2)c2cccc(C)c2)cc1 | -16.2 | -31.0 | i | -35.1 | -17.3 | i
Cc1ccc(C(=S)N2CCN(Cc3ccccc3)CC2)cc1 | 6.8 | 7.3 | i | -31.7 | -0.3 | i
O=C(c1cccc(N2C(=O)C3C4C=CC(C4)C3C2=O)c1)N1CCN(c2ccccc2Cl)CC1 (stereo unspecified) | -1.3 | 6.1 | i | -0.2 | 8.0 | i
O=C(N/C=N/O)C(c1ccccc1)c1ncc(C(F)(F)F)cc1Cl (stereo unspecified) | 13.3 | -8.3 | i | -26.9 | -0.6 | i
O=C(COc1ccccc1)NNC(=S)NC(=O)c1ccc(Cl)cc1Cl | 6.3 | -21.9 | 25* | -34.4 | 2.3 | nt
CCCNC(=O)c1cc(S(=O)(=O)N2CCCCC2)c[nH]1 | 3.9 | 7.1 | i | -33.4 | -5.1 | -8.3*
COC(=O)c1ccc2c(c1)C(C)(C)C(/C=C/c1ccccc1O)=[N+]2C | -34.2 | 118.3* | i | -39.5 | 32.5 | i
NC(=O)c1cc(Br)cc(C2CCCCC2)c1O | -4.5 | 86.8* | i | -0.3 | -14.7 | i
Cc1ccc(S(=O)(=O)Nc2ccccc2C(N)=O)cc1 | 20.7 | -20.6 | i | 5.0 | 2.6 | i
Cc1cc(C)c2nc(NNC(=O)c3ccc(S(=O)(=O)N4CCCCC4)cc3)sc2c1 | -27.1 | 45.6 | i | 6.6 | 2.7 | i
CSCCC(NC=O)C(=O)NC(C)C(=O)O (stereo unspecified) | nt | nt | nt | nt | nt | i
Cc1nc2ncccn2c1-c1csc(Nc2ccc(N(C)C)cc2)n1 | nt | 70.2* | nt | 33.4 | nt | i
CCc1ccccc1OCC(=O)Nc1nc(-c2cccnc2)cs1 | -15.8 | 70.2* | i | 13.3 | -12.0 | i
CC(=O)N1CCc2cc(S(=O)(=O)Nc3ccc(C)cc3)ccc21 | -11.1 | -8.0 | i | 4.4 | 6.5 | i
COC(=O)c1ccc(OC)c(CN2CCCN(Cc3cc(C)ccc3C)S2(=O)=O)c1 | -3.2 | 6.1 | i | -44.1 | 7.7 | i
Cc1nc(CSc2nsc(/C=C/N(C)C)c2C#N)cs1 | nt | -0.9 | nt | -4.6 | nt | i
O=C1NC(=O)/C(=C\c2ccc(OCc3cccc(C(=O)O)c3)c(Cl)c2)N1 | -54.9 | 69.9* | i | -31.6 | 37.6 | i
CN(Cc1ccccc1)c1ccc(C(CC(N)=O)NC(=O)c2ccc(Br)cc2)cc1[N+](=O)[O-] (stereo unspecified) | -30.3 | -0.4 | 25* | -24.6 | 8.8 | i
SMILES | 697 NFkB inh | aSyn UTR inh | ANO1 block | KLF5 inhibitor | Jurkat NFkB inh | ANO1 activ
Cc1nn(S(=O)(=O)c2ccccc2)c(C)c1Sc1ccc([N+](=O)[O-])cc1 | -16.7 | 26.5 | 25* | -25.2 | 8.9 | i
O=C(CN(c1ccc(Cl)cc1)S(=O)(=O)c1ccc(Cl)c([N+](=O)[O-])c1)NCCc1ccccc1 | 29.4 | 105.8* | i | -6.6 | -9.5 | i
CC(=O)Nc1ccc(/C(C)=N\NC(=O)c2ccc(-c3ccccc3)cc2)cc1 | 0.2 | 95.5* | i | -55.8 | -24.6 | nt
CCC(C)N(C(=O)CSc1nc(-c2cccs2)nc2ccccc12)C1CCS(=O)(=O)C1 (stereo unspecified) | nt | nt | nt | nt | nt | i
CCC(NC(=O)Nc1nnc(C(F)(F)F)s1)(C(F)(F)F)C(F)(F)F | -117.2 | 108.9* | 100* | -9.2 | 20.1 | i
O=[N+]([O-])c1ccc(Nc2nc(N/N=C/c3cccc(F)c3)nc(N3CCCC3)n2)cc1 | 31.9 | -27.6 | i | -2.8 | -0.2 | i
COCCn1c(-c2ccc(OC)cc2)cnc1N | 6.3 | -14.0 | i | -15.2 | 2.2 | i
O=C(Nc1ccc(Oc2ccc(Cl)cc2)c(Cl)c1)c1cc(I)cc(I)c1O | -6.2 | -16.6 | 100* | -6.6 | -1.7 | -5.9*
Cc1ccc(S(=O)(=O)Nc2cc(-c3nn(C)c(=O)c4ccccc34)ccc2N2CCOCC2)cc1 | 24.6 | 78.4* | i | -24.0 | 25.7 | i
CC(C)N1CC=C2C(C#N)=C(N)C(C#N)(C#N)C(c3ccccc3)C2C1 (stereo unspecified) | nt | 5.4 | i | -12.9 | nt | i
CCOc1ccc(NC(=O)COC(=O)CN2CCCCCC2=O)cc1 | -10.7 | nt | nt | nt | 7.4 | i
O=C(CCC(=O)N1CCOCC1)NCc1cccc(C(F)(F)F)c1 | 4.8 | nt | nt | nt | 14.5 | i
COc1cc(C)c(CN2CCN(S(=O)(=O)c3ccc(Cl)s3)CC2)cc1OC | 10.2 | nt | nt | nt | 13.6 | i
Cc1ccc(Nc2nc(N)nc(CN3CCCCCC3)n2)c(C)c1 | -4.8 | 3.6 | i | -16.7 | 4.6 | i
CC(C)c1ccc(C2=C(O)c3ccccc3C(=O)C2=O)cc1 | -6.5 | -16.2 | 25* | -9.6 | 4.2 | i
COc1ccc2nc(NC(=O)c3cc(C)oc3C)sc2c1 | -21.5 | -140.5 | i | -139.6 | -69.3 | i
COc1cc(C)c(C)cc1S(=O)(=O)N1CCCCC1c1cccnc1 (stereo unspecified) | -12.7 | 16.3 | i | 13.4 | -15.6 | -6.01*
Nc1nc(CSCc2ccccc2)nc(N2CCOCC2)n1 | -42.2 | -67.2 | i | -43.0 | -8.0 | -15.2*
O=C(O)CC(=O)Nc1ccc(Oc2ccc(C(F)(F)F)cn2)c(Cl)c1 | 15.0 | 64.6* | i | -3.7 | 4.0 | i
C(=C\c1sc(Nc2ccccc2)n[n+]1-c1ccccc1)/c1ccccc1 | nt | nt | nt | nt | nt | -8.89*
